Data published in PubChem BioAssay.
Inconclusive results are not listed. Activity calls are given as the source filed them.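 The calls were made as follows, unless noted: active = viability increase at or above a cutoff of the median across tested compounds plus 3 SD (cut at about 8.5% in these data, passing the limit was not always enough); inconclusive = some gains above the cutoff, reason not given; inactive = the rest.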

Experiments:
[1] = reducers of endogenous Her2 protein level, primary screen, SKBR3 breast tumor cells, AlphaScreen, ATP viability (AID 461;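 active = Her2 level under about 52% in both replicate screens, with viability over 70% of control, limit read from the data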;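 as to Her2 level: lower value means less Her2 protein in the cells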;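 as to viability: percent of carrier control wells set as 100% viability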); settings: 18-24 h, measured here: SKBR3 viability, ATP luminescence, at 10 µM
[2] = target: Receptor tyrosine-protein kinase erbB-2 (Homo sapiens) (UniProt P04626); assay: as above; settings: 18-24 h, at 10 µM, stronger effect = lower value
[3] = SK-BR-3 cell growth inhibitors, pilot screen, 24 h, human (AID 572;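 active = viability at or below 10% of carrier control in both of two separate runs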;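 also: compound exposure lasted between 18 and 24 h rather than exactly 24 h; 100% = carrier-treated control wells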); settings: SK-BR-3 viability, CellTiter-Glo luminescence, at 10 µM, stronger effect = lower value
[4] = HUVEC growth inhibition – cell-based, human, primary screen (AID 575;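 active = viability at or below 30% in both replicate assays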;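 also: 100% = median of untreated cell wells with 0.1% DMSO on each plate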); settings: HUVEC proliferation, CellTiter-Glo luminescence, 72 h; at 10 µM; stronger effect = lower value
[5] = growth inhibitors of H69AR lung tumor, primary screen, human, duplicate replicates (AID 580;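 active = viability at or under a set limit in both replicates, limit being median viability minus 3 SD, cut at about 48% in these data, passing the limit was not always enough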;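 also: 100% = mean luminescence of untreated wells and 0% = no signal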); settings: H69AR lung tumor cells viability, ATP luminescence, 72 h; at 10 µM; stronger effect = lower value
[6] = reversal of MRP1-mediated doxorubicin resistance, pilot screen, H69AR cells, doxorubicin co-treatment (AID 601;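 active = viability loss from added drug above about 55%, and viability with drug at most 40%, in both replicates, limit read from the data, passing the limit was not always enough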); settings: CellTiter-Glo, 72 h, at 10 µM; for differential viability (reversal): stronger effect = higher value
[7] = 384-well plate pilot, post-Golgi transport modulator project, inhibition of yeast transport mutant growth (AID 636; in the data active = inhibition above about 31%); settings: absorbance 615 nm, about 18 h, stronger effect = higher value
[8] = growth suppression of yeast trafficking mutant, preliminary HTS, modulators of trafficking downstream of Golgi apparatus project, 1536-format plate, OD 615 nm (AID 637; in the data active = inhibition above about 30%); settings: yeast transport mutant growth, absorbance 615 nm, 18 h; stronger effect = higher value
[9] = OD615 S. cerevisiae growth inhibition, permissive medium, pilot counter-assay, permissive growth control for S. cerevisiae lifespan shortening project (AID 705;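 active = growth inhibition above 25% in both replicates, a cutoff set 3 SD above the mean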); settings: OD615, 24 h, at 10 µM, stronger effect = higher value
[10] = Restrictive medium S. cerevisiae growth inhibition, OD615, pilot screen of yeast lifespan reduction project, restrictive growth control (AID 706;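 active = growth inhibition above a set limit, 3 SD over mean compound inhibition, in both replicates, cut at about 43% in these data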;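 also: modified DeaD lifespan yeast strain shifted to restrictive glucose medium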); settings: OD615, 48 h, at 10 µM, stronger effect = higher value
[11] = viability gain of MRP-1-high H69AR cells under doxorubicin, pilot screen, MRP-1 activator project, CellTiter-Glo, duplicate (AID 807); settings: H69AR viability with doxorubicin, CellTiter-Glo luminescence; at 10 µM; stronger effect = higher value;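 also: compound pretreatment 18-22 h then 72 h combined with doxorubicin; 0% = doxorubicin alone and 100% = vehicle without doxorubicin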
[12] = growth suppression of beta-catenin knockout HCT116, pilot screen, human colon tumor cells (AID 823;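 active = cell viability at or below a set limit in both duplicate runs, the limit being the all-compound median minus 4 SD, cut at about 23% in these data, passing the limit was not always enough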;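 also: 0% = wells killed by 20 µM Hyamine and 100% = untreated DMSO cell wells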); settings: CellTiter-Glo, 60 h, at 10 µM, stronger effect = lower value
[13] = growth suppression of PTEN-deleted HCT116, pilot screen, cell-based, HCT116 clonal line, CellTiter-Glo (AID 824;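 active = viability at or below 27.92% in each of two runs, the all-compound median minus 4 SD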;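 also: 0% = 20 µM Hyamine control and 100% = vehicle cell control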); settings: 60 h, at 10 µM, stronger effect = lower value
[14] = inhibitors of the yeast RAM network, pilot screen, dse1pr::URA3 reporter, 5-FOA selection (AID 869;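 active = inhibition over a set limit, the all-compound mean plus 3 SD, in both replicate runs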;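 also: 0% = DMSO wells with no growth and 100% = 10 µM 1-NA-PP1 with full growth; RAM network block rescues cells from 5-FOA so hits raise OD615 growth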); settings: S. cerevisiae dse1pr::URA3 5-FOA growth, OD615, 2 d; at 10 µM; stronger effect = higher value; strain carries analog-sensitive mutant Cbk1 kinase
[15] = RAM signaling pathway blockade in yeast – S. cerevisiae, Pdr1DBD-CYC8 efflux-inhibited sensitized strain, primary screen (AID 1298;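 active = RAM network inhibition above 8.4% in each of two replicates, 3 SD over the compound average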;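 also: 0% = DMSO untreated cells without growth and 100% = 10 µM 1-NA-PP1 full growth; higher means more yeast growth rescued from 5-FOA killing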); settings: S. cerevisiae cbk1-as DSE1-URA3 strain, 5-FOA growth OD615, 2 d; at 50 µM; stronger effect = higher value
[16] = H69AR cells + 2 uM doxorubicin, measured here: viability with 2 uM doxorubicin, stronger effect = lower value
[17] = H69AR cells, compound alone cytotoxicity

Receptor tyrosine-protein kinase erbB-2 (Homo sapiens), sequence (P04626 whole entry, looked up): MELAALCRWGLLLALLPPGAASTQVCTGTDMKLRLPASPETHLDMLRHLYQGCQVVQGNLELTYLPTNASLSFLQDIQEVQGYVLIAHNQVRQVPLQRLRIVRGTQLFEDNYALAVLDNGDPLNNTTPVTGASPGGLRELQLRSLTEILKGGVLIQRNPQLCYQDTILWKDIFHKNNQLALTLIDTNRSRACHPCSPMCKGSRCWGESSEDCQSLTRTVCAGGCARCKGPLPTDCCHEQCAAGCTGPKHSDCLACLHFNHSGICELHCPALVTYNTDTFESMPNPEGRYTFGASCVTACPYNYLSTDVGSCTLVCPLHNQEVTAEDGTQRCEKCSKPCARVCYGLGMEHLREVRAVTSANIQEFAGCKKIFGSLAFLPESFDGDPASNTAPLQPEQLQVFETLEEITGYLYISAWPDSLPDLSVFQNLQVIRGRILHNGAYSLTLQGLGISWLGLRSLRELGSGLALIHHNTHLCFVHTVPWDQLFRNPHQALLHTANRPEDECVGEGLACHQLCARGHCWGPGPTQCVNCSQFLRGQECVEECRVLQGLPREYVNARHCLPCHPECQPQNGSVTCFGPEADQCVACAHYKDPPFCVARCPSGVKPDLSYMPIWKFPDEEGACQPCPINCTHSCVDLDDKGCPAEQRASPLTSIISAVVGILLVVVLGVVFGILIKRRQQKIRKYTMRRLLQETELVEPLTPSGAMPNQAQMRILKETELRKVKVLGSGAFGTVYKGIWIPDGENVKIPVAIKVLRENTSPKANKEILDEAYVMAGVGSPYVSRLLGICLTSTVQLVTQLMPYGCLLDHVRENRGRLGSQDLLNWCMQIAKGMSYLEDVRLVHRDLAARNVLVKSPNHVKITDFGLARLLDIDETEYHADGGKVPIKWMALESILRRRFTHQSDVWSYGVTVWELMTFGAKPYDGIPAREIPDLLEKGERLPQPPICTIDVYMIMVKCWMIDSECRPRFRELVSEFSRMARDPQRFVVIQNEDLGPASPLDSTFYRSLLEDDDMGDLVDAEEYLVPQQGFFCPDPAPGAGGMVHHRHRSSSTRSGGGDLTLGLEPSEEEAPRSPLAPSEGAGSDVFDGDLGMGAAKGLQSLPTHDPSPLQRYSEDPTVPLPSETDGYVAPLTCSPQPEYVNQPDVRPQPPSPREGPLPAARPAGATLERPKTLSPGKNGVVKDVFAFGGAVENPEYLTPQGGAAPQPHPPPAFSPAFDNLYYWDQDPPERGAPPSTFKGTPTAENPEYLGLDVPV

SMILES | viability [1] | Her2 level [2] | viability [3] | viability [4] | viability [5] | differential viability (reversal) ([6]; H69AR cells + 2 uM doxorubicin) | viability [6, 16] | viability [6, 17] | inhibition [7] | inhibition [8] | growth inhibition [9] | growth inhibition [10] | viability increase [11] | viability [12] | viability [13] | inhibition [14] | RAM network inhibition [15]
O=P(O)(CN1CCCCCC1)CN1CCCCCC1 | 93% | 97.5% (inactive) | 93% (inactive) | 96.6% (inactive) | 107% (inactive) | 7.6% (inactive) | 99.2% | 107% | -2.84% (inactive) | -0.82% (inactive) | -16.8% (inactive) | -8.96% (inactive) | 1.45% (inactive) | 98.3% (inactive) | 105% (inactive) | 0.24% (inactive) | 4.85% (inactive)
CCOc1ccc(S(=O)(=O)n2c(C)nc3ccccc32)cc1 | 93% | 112% (inactive) | 93% (inactive) | 65.8% (inactive) | 71.2% (inactive) | -45.5% (inactive) | 117% | 71.2% | 0.51% (inactive) | 5.67% (inactive) | -11.5% (inactive) | 0.25% (inactive) | 1.02% (inactive) | 98.2% (inactive) | 96.2% (inactive) | 1.31% (inactive) | 1.31% (inactive)
CCN(CC)C(=O)c1ccc(CS(=O)(=O)c2ccc(OC)cc2)o1 | 84.5% | 116% (inactive) | 84.5% (inactive) | 99.2% (inactive) | 87.8% (inactive) | -0.895% (inactive) | 88.7% | 87.8% | 1.54% (inactive) | -6% (inactive) | -6.54% (inactive) | -7.93% (inactive) | -1.02% (inactive) | 97.4% (inactive) | 95.3% (inactive) | 1.96% (inactive) | 3.14% (inactive)
CC1(C)NC(=O)N(CC(O)COc2cccc(F)c2)C1=O (stereo not drawn) | 97% | 112% (inactive) | 97% (inactive) | 110% (inactive) | 101% (inactive) | 1.67% (inactive) | 99.8% | 101% | 3.73% (inactive) | -1% (inactive) | -3.19% (inactive) | -1.89% (inactive) | -0.02% (inactive) | 99.9% (inactive) | 97.9% (inactive) | 1.2% (inactive) | 1.81% (inactive)
Cc1ccc(Cn2c(=O)c3ccccc3n3c(CCC(=O)O)nnc23)cc1 | 107% | 100% (inactive) | 107% (inactive) | 92.5% (inactive) | 98.9% (inactive) | 7.02% (inactive) | 91.9% | 98.9% | -5.07% (inactive) | 0.33% (inactive) | 2.68% (inactive) | 7.7% (inactive) | -1.33% (inactive) | 107% (inactive) | 98.7% (inactive) | 2.29% (inactive) | 6.3% (inactive)
CCN(CC)c1ccc(NC(=O)c2nc3nc(C)cc(C(F)F)n3n2)cc1 | 122% | 102% (inactive) | 122% (inactive) | 81.6% (inactive) | 84.4% (inactive) | 6.97% (inactive) | 77.4% | 84.4% | -3.6% (inactive) | 6.72% (inactive) | -8.26% (inactive) | -10.5% (inactive) | 0.23% (inactive) | 95.2% (inactive) | 88% (inactive) | 0.83% (inactive) | 1.16% (inactive)
Cn1c(=O)oc2cc(S(=O)(=O)NC3CCN(Cc4ccccc4)CC3)ccc21 | 103% | 96% (inactive) | 103% (inactive) | 90.9% (inactive) | 108% (inactive) | 14.4% (inactive) | 93.2% | 108% | -0.51% (inactive) | -1.17% (inactive) | -5.47% (inactive) | -3.98% (inactive) | -1.57% (inactive) | 92% (inactive) | 94.7% (inactive) | 1.28% (inactive) | 3.24% (inactive)
Cc1c(Cl)cccc1NC(=O)CCN1CCCCC1 | 100% | 92% (inactive) | 100% (inactive) | 100% (inactive) | 101% (inactive) | 6% (inactive) | 94.9% | 101% | -2.8% (inactive) | 0.16% (inactive) | -7.21% (inactive) | 2.33% (inactive) | -1.01% (inactive) | 100% (inactive) | 96.4% (inactive) | 0.655% (inactive) | 4.96% (inactive)
COCCNC(=O)Cn1cc2c(n1)CCCCC2 | 93.5% | 101% (inactive) | 93.5% (inactive) | 112% (inactive) | 95.7% (inactive) | 7.38% (inactive) | 88.3% | 95.7% | -1.41% (inactive) | -1% (inactive) | -8.06% (inactive) | 5.06% (inactive) | 0.1% (inactive) | 104% (inactive) | 96.5% (inactive) | 3.16% (inactive) | 5.21% (inactive)
